Experimental data as given in ChEMBL document CHEMBL3988442, “University of Dundee, Small-Polar-MMV Screening Library” (2021).
Screen size: about 48,000 compounds; about 13,000 (27%) showed an effect of 50% or more. The list shows a part of the results.

test system: Wolbachia pipientis; assay: Anti-Wolbachia Cell-Based Screen; type: functional; design: scale not given: in the data most compounds retested in dose-response had high values; settings: 5 µM

SMILES | Percent Effect [%]
CN(Cc1cccnc1)C1CC2(CCN(C(=O)c3ccnnc3)CC2)C1 | 9.482
CC(C)Nc1nc2c(c(NC3CC3)n1)CN(C(=O)c1ccnnc1)CC2 | 10.08
CC(=O)N1CCCCCC1C1CCN(Cc2nnc(C(C)(C)C)o2)CC1.Cl (stereo unspecified) | -4.894
COc1cc(N2CCN(Cc3ccc(C)o3)C(CCO)C2)nc(N)n1 (stereo unspecified) | -10.52
Cc1ccc(C(=O)N2CCN(C(=O)C(C)n3ccnc3)CC2)cc1F (stereo unspecified) | -10.24
c1cncc(NCCNC2CCSCC2)c1 | -10.95
COCCC(=O)N1CCCCC1c1ccc(F)cc1 (stereo unspecified) | -2.369
CNc1ncc(-c2ccnn2C2CCN(C(C)=O)CC2)cn1 | 109.9
CC(C)NC(=O)[C@@H]1C[C@H](N)CN1C(=O)c1cc2ccccc2[nH]c1=O | -13.02
Cc1cnc(CNC(=O)C[C@@H]2COC[C@H]3CN(C4CCC4)C[C@@H]23)cn1 | -2.895
Cc1cc(C)nc(N2CCN(C(=O)c3ccc(C4CCCO4)s3)CC2)n1 (stereo unspecified) | 6.831
Cc1cc(C)c(C(=O)N2CCOCC2c2c(C)nn(C)c2C)o1 (stereo unspecified) | 101
Cl.O=C1C(NCc2ccc3c(c2)CCO3)CCN1Cc1ccccc1 (stereo unspecified) | -4.636
Cc1ccc(N2CCO[C@H]3CN(C(=O)c4cccc(C)n4)C[C@H]32)nn1 | 104.4
CC(C)COC(=O)N1CC(=O)N(Cc2ccc(Cl)cc2)CC(O)C1 (stereo unspecified) | 87.43
Cc1ccc(-n2cc(CN3CCOCC(CN(C)C)C3)cn2)cc1C (stereo unspecified) | -29.82
CCc1ccc(C(=O)O)cc1S(=O)(=O)Nc1c(C)ccn(C)c1=O | 6.747
Cc1ccc(CN2CCN(CC(=O)N(C)C)[C@@H]3CS(=O)(=O)C[C@@H]32)cc1C | 8.037
CN(C)c1ccc(-c2cc(=O)n3c(n2)CCCCC3)cc1 | 163.6
O=C(CCn1cccc1)NCc1ccc(CN2CCCCCC2)o1 | 106.7
Cc1cc(C(=O)NC2CCN(c3ncccc3C#N)CC2)on1 | 2.44
CCc1cccc(OCCn2cccc(C#N)c2=O)c1 | -12.24

SMILES | Percent Effect [%]
CC(=O)N1CCN(C(=O)CCCc2nc(C(C)C)no2)CC1 | -8.538
Cc1ccc2c(n1)N(CC(C)C)CCN(C(=O)Cc1ccccn1)C2.O=C(O)C(F)(F)F.O=C(O)C(F)(F)F | 1.939
CN1CCOC(CN(C(=O)Cc2ccccc2F)c2nccs2)C1 (stereo unspecified) | -6.62
Cc1nc(C2CCCN(C(=O)C3=NN(C(C)C)C(=O)CC3)C2)no1 (stereo unspecified) | -5.623
CCN(CC1CCCO1)S(=O)(=O)N1CCCCCC1 (stereo unspecified) | 99.13
O=C(O)C(F)(F)F.O=C1COC2(CCN(Cc3ccc(F)cc3)CC2)CN1 | 10.25
CC1(C)OC(=O)N(CC(=O)N2CCC(c3ccccc3F)C2)C1=O (stereo unspecified) | 96.35
CC(C)=CCn1ncc(N2CCCCC2)cc1=O | 8.054
CNS(=O)(=O)Cc1ccc(CNc2cncc(-n3cccn3)n2)cc1 | 3.239
CC(=O)Nc1cc(F)c(S(=O)(=O)N(C)CC2CCC2)c(F)c1 | 32.27
c1ccc2c(c1)CC(Cc1cc(N3CCCC3)cnn1)CCO2 (stereo unspecified) | -11.32
O=C(NCCNc1ncccn1)c1cnc(-c2ccccc2)nc1 | 9.369
O=C(c1ccc(C2CCCO2)s1)N1CCOCC1 (stereo unspecified) | 12.38
CC(C)c1ncncc1C(=O)N1CCN(Cc2ccccn2)CC1 | 108.4
CCNc1ncc(CN2C[C@H]3CC[C@@H]2CN(C(=O)C2CCC2)C3)cn1 | -9.372
O=C(CC1CC1)N1CCC2(COCc3cnc(-c4cccnc4)nc32)C1 (stereo unspecified) | 110.1
Cc1cc(C)cc(CN2CCN(Cc3cc(C#N)n(C)c3)CC2=O)c1 | -7.638
Cc1ccc(-c2nc(CN3CCC(N4CCNC4=O)CC3)co2)cc1 | 99.39
COc1ccc(OC)c2c(C)cc(N(CCO)CCO)nc12 | -7.73
Cc1nn(-c2ccccc2)c(C)c1CNC1CCc2ncnn2C1 (stereo unspecified) | 1.377
O=c1cc(-c2ccc(F)cc2)nc2n1CCCCC2 | 114
O=C(Cc1c[nH]c(=O)[nH]c1=O)N1CCCCC1CCc1ccccc1 (stereo unspecified) | -18.96

SMILES | Percent Effect [%]
CC(C)c1cc(C(=O)N2CCN(c3ncc4c(n3)CCOC4)CC2)on1 | 106.5
CN(CC(=O)NCC(F)(F)F)C(=O)c1ccc(C(=O)OC(C)(C)C)cc1 | 91.82
CN1CCC(Oc2ccc(-n3ccnc3-c3ccncc3)cc2)CC1 | 114.7
CS(=O)(=O)N1C[C@H]2CCCN(Cc3ccsc3)[C@H]2C1.O=C(O)C(F)(F)F | -0.02998
CCOC(=O)c1n[nH]cc1CN1CCOC(Cc2ccccc2)C1 (stereo unspecified) | 4.032
Cc1ncc(CN2CCCC(O)(c3ccc(F)cc3)CC2)n1C.O=C(O)CC(O)(CC(=O)O)C(=O)O (stereo unspecified) | 96.51
O=C(NS(=O)(=O)c1cccc(F)c1)c1ccccc1F | -17.84
O=C(NCCc1nnc2n1CCC2)NCC1(c2ccc(F)cc2)CC1 | 123.4
COc1cc(Oc2ccc(C(F)(F)F)cn2)ccc1CN1CCCC1 | 2.757
O=C(NC1CCN(C2CC2)CC1)c1cc(Cl)ccc1-n1cnnn1 | -15.3
COC(C(=O)NC1CCN(S(C)(=O)=O)CC1)c1ccccc1 (stereo unspecified) | 12.34
O=C(CCc1ccccn1)N1CCc2cc(Cl)cc(Cl)c2C1 | -9.614
c1ccc(-c2nccc(N3CCc4c(ncn4C4CC4)C3)n2)cc1 | -6.711
Cn1cc(C2(C)CN(Cc3ccc(O)c(Cl)c3)CCO2)cn1 (stereo unspecified) | -11.09
CN(C)S(=O)(=O)N1CCCC(CCC(=O)Nc2ccc(Cl)cc2)C1 (stereo unspecified) | 1.788
Cc1nc[nH]c1-c1nc2cc(S(=O)(=O)N3CCCC3)ccc2n1C | -21.22
Cc1ncsc1CN1CCOC(C)(C(=O)N(C)C)C1 (stereo unspecified) | 112.2
O=C(C1CC=CC1)N1CCC2(CCC(=O)N2Cc2cccc(F)c2)CC1 | -0.5854
CC(=O)NCCCNCc1ccc(Cl)c2cccnc12 | -6.459
Cc1ccc(CNC2CCN(CCc3ccncc3)CC2)cc1C | 2.941
COC(=O)c1ccc(CNC(=O)Cc2csc(C(C)=O)c2)cc1 | 12.04
Cn1cnc2c1CCN(Cc1cccc(C(N)=O)c1)C2 | -6.228

SMILES | Percent Effect [%]
Cc1nc[nH]c1CN(Cc1ccccc1F)C1CC(C)(C)NC(C)(C)C1.O=C(O)CC(O)(CC(=O)O)C(=O)O | 111.6
Cn1nc(COc2cccnc2)c2c1CCN(CC1CC1)C2.O=C(O)C(F)(F)F.O=C(O)C(F)(F)F | 110.2281
COc1cccc(NC(=O)N2CCC(O)(C(F)(F)F)C2)c1 (stereo unspecified) | -18.52
CCOC(=O)N1CCN(c2nc(CCN)nc3sc(C)c(C)c23)CC1 | -2.539
Cc1cccc(C(=O)N2CCCN(CCCSCC#N)CC2)c1 | 95.07
Cc1ccn2cc(C(=O)N3CCCC3c3c(C)nn(C)c3C)nc2c1 (stereo unspecified) | 3.405
CCc1cnc(N2CCc3ncnc(N4CCN(C)CC4)c3CC2)nc1.O=C(O)C(F)(F)F | -0.8279
O=C(Nc1ccc(F)c(Cl)c1)N1CCCN([C@H]2COC[C@@H]2O)CC1 | 0.3317
Cc1nc2c(c(N(C)CC3Cc4ccccc4CN3C)n1)CCNCC2 (stereo unspecified) | -8.073
O=C(O)[C@@H]1CN(C2CCOCC2)C[C@H]1C1CC1 | 12.44
O=C(NCC1CCC2(CC1)OCCO2)c1ccncc1F | -3.003
CS(=O)(=O)NC(=O)CCc1cccc(OC2CCCC2)c1 | 2.726
N#CCc1ccc(OCC(=O)NS(=O)(=O)c2ccc(Br)s2)cc1 | -7.056
Cc1nc(-c2cc(Cl)cc3c2OC(CN)C3)c[nH]1 (stereo unspecified) | -15.93
O=C(CCN1CCOC(Cn2cccn2)C1)NC1CCCCC1 (stereo unspecified) | 137.8
COCC(=O)N1CCCC2(COCCN(CCN(C)C)C2)C1.O=C(O)C(F)(F)F.O=C(O)C(F)(F)F (stereo unspecified) | -43.45
Cc1cnc(-c2nc(C3CCCN(Cc4ccccc4C)C3)no2)cn1.Cl (stereo unspecified) | 93.62
CN1CCOC(C(=O)Nc2nnc(Cc3ccc(F)cc3)[nH]2)C1 (stereo unspecified) | -0.8523
Cc1ncsc1CCN1CCC(N(C)Cc2noc(C(C)C)n2)C1 (stereo unspecified) | 6.438
CCS(=O)(=O)N1Cc2c(Cn3ccnc3)nn(C(C)C)c2C1 | 9.692
Cc1nc(O)cc(C2CCCN(C(=O)c3cccc(N(C)C)c3)C2)n1 (stereo unspecified) | 2.27
c1cncc(-c2nc(C3CC3)ncc2-c2ccnc(N3CCCC3)n2)c1 | 90.28

SMILES | Percent Effect [%]
COc1ccccc1OC1(C(=O)O)CCN(c2ccccn2)CC1 | -33.54
C/C=C(/C)C(=O)NS(=O)(=O)c1ccc(Cl)cn1 | 2.315
CCc1ncc2c(n1)CN(Cc1nc(-c3ccccn3)no1)CC2 | 1.522
CC(C)c1cn(CC(=O)NC2CC(=O)N(CCc3ccccc3)C2)nn1 (stereo unspecified) | 94.88
Cc1nnc2n1CCN(Cc1c(Cl)ccc3cccnc13)C2 | -10.28
O=C(NCC1CCOCC1)[C@@H]1CC[C@@H]2[C@@H](CCN2Cc2ccncc2)O1.O=C(O)C(F)(F)F.O=C(O)C(F)(F)F | 108.2
O=C(NC1CC1)c1cc2c(nc1O)CC(c1cccs1)CC2=O (stereo unspecified) | 2.644
O=C(NCc1cccnc1)N1CCn2c(Cn3cccn3)cnc2C1 | 2.46
COc1cccc(-c2nc(CNCc3cccnc3)cs2)c1 | 6.915
CC(O)CC(C)(C)CNC(=O)NCc1cccc(-n2ccnc2)c1 (stereo unspecified) | 13.1
Cc1ccoc1C(=O)N1CCc2ccc(=O)n(CCN(C)C)c2CC1.O=C(O)C(F)(F)F | 99.37
CC(C)NC(=O)C1CCN(Cn2ccc(-c3ccc(F)cc3)n2)CC1 | 3.574
O=C(O)C(F)(F)F.O=C(c1ccncc1F)N1CC[C@@H]2OC(COCC3CC3)CC[C@@H]21 (stereo partly specified) | 97.57
O=C(c1ccc(Cl)cc1)N1CCCn2nnc(Cn3cccn3)c2C1 | 10.27
NC(=O)Nc1cccc(C(=O)N(Cc2ccc(F)cc2)C2CC2)c1 | -11.54
O=C(Nc1cn[nH]c1)N(CCCO)C1CCc2ccccc21 (stereo unspecified) | -15.52
CCc1noc(CNc2nc(-c3cccnc3)nc3c2CCNCC3)n1 | 3.724
COc1ccccc1CC(=O)NCc1ccnc(NC2CC2)c1 | -7.733
